Active and inactive are the calls of the source. Rule for the calls: active = hit-call score of the fitted dose curve at least 0.9, where 1 is the maximum; inactive = score below 0.9.
read-out: TIMP metallopeptidase inhibitor 1 (TIMP1), TIMP1 (gene 7076); assay: BSK_hDFCGF_TIMP1: BioMAP Diversity Plus: hDFCGF Assay for TIMP metallopeptidase inhibitor 1 (TIMP1) Biomarker Activity (AID 2283062); settings: primary human foreskin fibroblasts; actives raise or lower the signal
Experimental: BSK_hDFCGF is a cell-based, multiplexed-readout assay that uses foreskin fibroblast, a human skin primary cell, with measurements taken at 24 hours after chemical dosing in a 96-well plate.BSK_hDFCGF_TIMP1 is an assay component measured in the BSK_hDFCGF assay. It measures TIMP-1 antibody related to regulation of gene expression using ELISA technology.Data from the assay component BSK_hDFCGF_TIMP1 was analyzed into 1 assay endpoint. This assay endpoint, BSK_hDFCGF_TIMP1, was analyzed with bidirectional fitting relative to DMSO as the negative control and baseline of activity. Using a type of binding reporter, gain or loss-of-signal activity can be used to understand changes in the signaling as they relate to the gene TIMP1. Furthermore, this assay endpoint can be referred to as a primary readout, because this assay has produced multiple assay endpoints where this one serves a signaling function. To generalize the intended target to other relatable targets, this assay endpoint is annotated to the protease inhibitor intended target family, where the subfamily is metalloproteinase inhibitor.
The levels of cell surface (or secreted, indicated by the prefix "s") biomarker endpoints were measured by ELISA. Overt cytotoxicity to cells in confluent adherent cultures (all systems other than the BT system) was assessed by measuring total protein levels using sulforhodamine B (SRB) staining in parallel cultures at the time of biomarker measurements, indicated as SRB endpoints. For proliferation assays for adherent cell types, individual cell types are cultured at sub-confluence and relative cell numbers quantified by SRB staining at time points optimized for each system (48 h: 3C and CASM3C systems; 72 h: BT and HDF3CGF systems; 96 h: SAg system). SRB was performed by staining cells with 0.1% SRB after fixation with 10% TCA and reading wells at 560 nm.Viability and proliferation of PBMC (T cells) was quantified by Alamar Blue reduction for the SAg and BT systems. For PBMC viability (referred to as PBMC Cytotoxicity within the assay endpoint names), cells were plated (75,000/well in a 96-well plate) and then chemical samples added for 1 h before addition of activators, SEB and TSST-1 (20 ng/mL final concentration each). Cells were incubated for 90 h. Then, Alamar Blue (20 uL/well) (Invitrogen, Cat DAL1100) was added for 6 h, and the plates were read with a fluorescence microplate reader at 546/580 nm (excitation/emission). For PBMC proliferation, cells were plated and activated as above but incubated for only 16 h prior to addition of Alamar Blue. Plates were read after 6 h.

Row | SMILES | outcome | AC50
1 | CCOC(=O)NCCOc1ccc(Oc2ccccc2)cc1 | inactive | 
2 | CCN(Cc1c(F)cccc1Cl)c1c([N+](=O)[O-])cc(C(F)(F)F)cc1[N+](=O)[O-] | inactive | 
3 | C[C@]12CC[C@@H]3c4ccc(O)cc4C[C@@H](CCCCCCCCCS(=O)CCCC(F)(F)C(F)(F)F)[C@H]3[C@@H]1CC[C@@H]2O (stereo not given in full) | inactive | 
4 | S=C([S-])NCCNC(=S)[S-].[Mn+2] | inactive | 
5 | CN(C)C(=O)Nc1ccc(Cl)c(Cl)c1 | inactive | 
6 | CC1(C)C(C=C(Cl)Cl)C1C(=O)OCc1cccc(Oc2ccccc2)c1 (stereo not given) | inactive | 
7 | S=C(S)NCCNC(=S)S.[Mn+2].[S-]C([S-])=NCCN=C([S-])[S-].[Zn+2] | inactive | 
8 | C#CCOC(=O)[C@@H](C)Oc1ccc(Oc2ncc(Cl)cc2F)cc1 | inactive | 
9 | CCCCC(CC)COC(=O)c1ccccc1C(=O)O (stereo not given) | inactive | 
10 | O=C(c1ccc(O)cc1O)c1ccc(O)cc1O | inactive | 
11 | CC(=O)S[C@@H]1CC2=CC(=O)CC[C@]2(C)[C@H]2CC[C@@]3(C)[C@@H](CC[C@@]34CCC(=O)O4)[C@H]12 | inactive | 
12 | COc1nc(C)nc(NC(=O)NS(=O)(=O)c2ccccc2OCCCl)n1 | inactive | 
13 | CCSC(=O)N(CC(C)C)CC(C)C | inactive | 
14 | Cc1nn(C)c(Oc2ccccc2)c1C=NOCc1ccc(C(=O)OC(C)(C)C)cc1 | inactive | 
15 | COC(=O)c1ccc(I)cc1S(=O)(=O)NC(=O)Nc1nc(C)nc(OC)n1 | inactive | 
16 | CSC(=O)c1cccc2nnsc12 | inactive | 
17 | COCCO | inactive | 
18 | CC(C)CCCCCCc1ccc(O)cc1 |  | 11.9 µM (active)
19 | CCCN(CCC)C(=O)SCC | inactive | 
20 | CCCCOC(=O)[C@@H](C)Oc1ccc(Oc2ccc(C(F)(F)F)cn2)cc1 | inactive | 

Row | SMILES | outcome | AC50
21 | CCC(O)=C1C(=O)CC(C(=O)O)CC1=O (stereo not given) | inactive | 
22 | CCOC(=O)c1ccc(O)cc1 | inactive | 
23 | CCCN(CCC)c1c([N+](=O)[O-])cc(C(F)(F)F)c(N)c1[N+](=O)[O-] |  | 30.2 µM (active)
24 | O=C(O)C1(C(=O)Nc2ccc(Cl)cc2Cl)CC1 | inactive | 
25 | C=CCOC(Cn1ccnc1)c1ccc(Cl)cc1Cl (stereo not given) |  | 30 µM (active)
26 | CCCCOC(=O)C(C)Oc1ccc(Oc2ccc(C(F)(F)F)cn2)cc1 (stereo not given) | inactive | 
27 | CC(C)(c1ccc(O)cc1)c1ccc(O)cc1 | inactive | 
28 | O=C(Nc1ccc([N+](=O)[O-])cc1Cl)c1cc(Cl)ccc1O |  | 0.149 µM (active)
29 | CCOC(=O)C(C)Oc1ccc(Oc2cnc3cc(Cl)ccc3n2)cc1 (stereo not given) | inactive | 
30 | COC(=O)c1ccccc1C(=O)O |  | 6.58 µM (active)
31 | CCCOC(=O)NCCCN(C)C | inactive | 
32 | c1ccc(Nc2ccccc2)cc1 | inactive | 
33 | OB(O)O | inactive | 
34 | COC(=O)c1cccc(C)c1S(=O)(=O)NC(=O)Nc1nc(OCC(F)(F)F)nc(N(C)C)n1 | inactive | 
35 | CCC(C)OC(=O)N1CCCCC1CCO (stereo not given) | inactive | 
36 | CCN(CC)C(=O)c1cccc(C)c1 | inactive | 
37 | CCNc1nc(N)nc(Cl)n1 | inactive | 
38 | CCCCOCCOCCOCc1cc2c(cc1CCC)OCO2 | inactive | 
39 | CCCOC(=O)c1ccc(C(=O)OCCC)nc1 | inactive | 
40 | CCCCCCC(C)OC(=O)COc1nc(F)c(Cl)c(N)c1Cl (stereo not given) |  | 26 µM (active)

Reference: PubChem BioAssay (EPA / NIEHS)
